“And” between values parts separate entries of the source, which are not always exact repeats. Equal values may be shown once. Inconclusive results are not listed. Entries that show only a call come without a potency. The source made the active and inactive calls. Unless noted, calls come from the whole dose curve; as a rule, active = well fitted curve in the direction sought with a large enough effect; inconclusive = small, poorly fitted or top-dose-only effect, or another doubt; inactive = no such curve, though single readings can be large; an effect the other way counts as inactive or inconclusive.
Assays:
[1] = Primary qHTS for inhibitors of nuclear receptor binding SET domain protein 2 (NSD2) in an RCH-ACV wild type WT cells (2C) (AID 1645877); settings: RCH-ACV (leukaemia line) NSD2 WT (2C) viability, CellTiter-Glo, 72 h; series mostly up to 44.9 µM; note: nearly all actives have a fitted effect of over 70% in size; note: potency is the fitted concentration of half-maximal effect
[2] = molecular target: Glutathione peroxidase 1 (Homo sapiens) (UniProt P07203); assay: Primary qHTS Assay for Inhibitors of Recombinant Selenoprotein Glutathione Peroxidase 1 (GPX1) (AID 1845191); settings: recombinant GPX1, GR-coupled NADPH fluorescence, 15 min; series mostly up to 48.8 µM; note: nearly all actives have a fitted effect of over 65% in size
Glutathione peroxidase 1 (Homo sapiens), sequence (P07203 whole entry, looked up): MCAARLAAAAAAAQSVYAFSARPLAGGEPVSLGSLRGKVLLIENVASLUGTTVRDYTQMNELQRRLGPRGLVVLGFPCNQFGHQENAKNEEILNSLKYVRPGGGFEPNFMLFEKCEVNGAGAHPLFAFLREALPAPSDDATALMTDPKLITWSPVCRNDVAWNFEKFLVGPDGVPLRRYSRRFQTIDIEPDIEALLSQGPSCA
Method in brief: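 10 nM GPX1 + cpd, 30 min RT; start w/ 1 mM GSH, 0.5 mM cumene hydroperoxide, 0.5 mM NADPH, 100 nM GR, 0.01% BSA; buffer 50 mM Tris-HCl pH 7.5, 2 mM EDTA, 150 mM NaCl; Fl 340/450, 0 & 15 min.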

[3] = molecular target: Phospholipid hydroperoxide glutathione peroxidase GPX4 (Homo sapiens) (UniProt P36969); assay: Primary qHTS Assay for Inhibitors of Recombinant Selenoprotein Glutathione Peroxidase 4 (GPX4) (AID 1845192); settings: recombinant GPX4, GR-coupled NADPH fluorescence, 15 min; series mostly up to 50 µM; note: nearly all actives have a fitted effect of over 65% in size; note: potency is the fitted concentration of half-maximal effect
Phospholipid hydroperoxide glutathione peroxidase GPX4 (Homo sapiens), sequence (P36969 whole entry, looked up): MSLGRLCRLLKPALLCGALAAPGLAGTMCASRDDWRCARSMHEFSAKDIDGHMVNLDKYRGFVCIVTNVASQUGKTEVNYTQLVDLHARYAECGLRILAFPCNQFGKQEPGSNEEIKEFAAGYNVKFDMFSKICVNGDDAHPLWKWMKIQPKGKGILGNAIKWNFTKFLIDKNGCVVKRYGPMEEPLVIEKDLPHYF
Method in brief: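 NADPH consumption, followed by fluorescence at 340/450 nm between 0 and 15 min, reports GPX4 activity via coupled glutathione reductase (100 nM). Enzyme 200 nM was pre-exposed to compound 30 min; 0.5 mM cumene hydroperoxide and 1 mM GSH served as substrates.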

[4] = Viability counterscreen for antagonist of constitutive androstane receptor (CAR) against the NCATS DSHEA and TCM libraries (AID 1794837); settings: CAR reporter cell line viability counterscreen, qHTS; series mostly up to 40 µM;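 note: compound exposure lasted 24 h before viability reading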
Method in brief: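 Cell viability, CellTiter-Fluor, Ex/Em 405/540 nm, 1 h at 37C. HepG2-CYP2B6-hCAR, 2,500 cells/well; cpds + CITCO 48 uM final (antagonist mode), 24 h, 37C/5% CO2.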

[5] = Viability counterscreen for agonist of constitutive androstane receptor (CAR) against the NCATS DSHEA and TCM libraries (AID 1794838); settings: HepG2 cell viability counterscreen, CAR agonist assay, co-treated with 0.75 µM CAR antagonist; series mostly up to 40 µM
Method in brief: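 Viability by CellTiter-Fluor fluorescence, 405/540 nm, after 1 h at 37C. HepG2-CYP2B6-hCAR cells were exposed 24 h to test substances in presence of 0.75 uM PK11195 (final).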

[6] = molecular target: Nuclear receptor subfamily 1 group I member 3 (Homo sapiens) (UniProt Q14994); assay: Primary qHTS for agonist of constitutive androstane receptor (CAR) against the NCATS DSHEA and TCM libraries (AID 1794839); settings: CAR agonist reporter cells, qHTS luminescence, CAR antagonist co-added at 0.75 µM; series mostly up to 40 µM;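 note: HepG2 cells expressing human CAR with a CYP2B6 reporter plus PK11195 antagonist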
Nuclear receptor subfamily 1 group I member 3 (Homo sapiens), sequence (Q14994 whole entry, looked up): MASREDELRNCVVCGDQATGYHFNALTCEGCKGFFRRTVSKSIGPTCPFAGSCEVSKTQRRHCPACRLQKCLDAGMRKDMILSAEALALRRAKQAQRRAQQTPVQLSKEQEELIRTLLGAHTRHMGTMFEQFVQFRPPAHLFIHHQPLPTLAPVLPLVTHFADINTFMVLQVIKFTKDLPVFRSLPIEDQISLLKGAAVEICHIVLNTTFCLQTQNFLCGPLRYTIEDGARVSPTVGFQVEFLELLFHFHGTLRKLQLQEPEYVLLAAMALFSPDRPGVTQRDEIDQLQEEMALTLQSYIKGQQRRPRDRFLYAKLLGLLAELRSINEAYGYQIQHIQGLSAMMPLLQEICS
Method in brief: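 Luminescence from ONE-Glo luciferase was the agonist read-out in HepG2-CYP2B6-hCAR cells exposed 24 h to test substances. Wells also held the CAR antagonist PK11195 at 0.75 µM final. Viability was by CellTiter-Fluor fluorescence.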

[7] = HepG2 viability counterscreen (readout 2: ATP content) against the NCATS DSHEA and TCM libraries (AID 1794840); settings: ATP content luminescence; series mostly up to 27.3 µM
Method in brief: (§1)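 1,000 HepG2 cells/well, 4 h attach; compounds ~24 h, 37C/5% CO2. Readout 1: GF-AFC 25 uM final, 30 min, fluorescence 380/510 nm. Readout 2: CellTiter-Glo, 30 min RT, luminescence.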

[8] = HepG2 viability counterscreen (readout 1: protease activity) against the NCATS DSHEA and TCM libraries (AID 1794841); settings: qHTS concentration series; series mostly up to 27.3 µM;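 note: cells exposed to compounds for about 24 h before the protease read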
Method in brief: as §1

[9] = molecular target: Metallo-beta-lactamase type 2 (Klebsiella pneumoniae) (UniProt C7C422); assay: qHTS to identify inhibitors of the New Delhi Metallo-beta-lactamase (NDM): assay validation screen against the NCATS LOPAC Collection (AID 1794843); settings: NDM-1 enzyme, nitrocefin hydrolysis, absorbance 485 nm; series mostly up to 38.4 µM;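 note: nitrocefin turnover by NDM-1 measured as 485 nm absorbance at plateau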
Metallo-beta-lactamase type 2 (Klebsiella pneumoniae), sequence (C7C422 whole entry, looked up): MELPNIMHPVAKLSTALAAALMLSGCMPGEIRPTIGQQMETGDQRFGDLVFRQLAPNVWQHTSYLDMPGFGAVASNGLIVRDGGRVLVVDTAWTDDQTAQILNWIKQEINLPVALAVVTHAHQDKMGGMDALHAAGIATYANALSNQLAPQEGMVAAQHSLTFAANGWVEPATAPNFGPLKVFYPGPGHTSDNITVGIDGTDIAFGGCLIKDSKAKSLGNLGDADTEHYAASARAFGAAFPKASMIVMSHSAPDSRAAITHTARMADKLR
Method in brief: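 Nitrocefin hydrolysis (50 uM substrate stock) by NDM-1, 2 nM final, was followed by 485 nm absorbance after compound preincubation; buffer was 50 mM HEPES pH 7.0, 1 uM ZnSO4, 0.01% Tween20.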

[10] = NCATS anti-infectives library activity on HEK293 viability as a counter-qHTS vs the C. elegans viability qHTS (AID 1745854); settings: HEK293 viability counter-screen; series mostly up to 41.8 µM;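 note: HEK293 cells exposed to compounds for 24 hr before the viability read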
Method in brief: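 Cytotoxicity in human HEK293 cells is measured by ATP-dependent CellTiter-Glo luminescence following a 24 hr incubation with titrated library compounds at 37C. Top final concentration is 41.7 uM.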

[11] = NCATS anti-infectives library activity on the primary C. elegans qHTS viability assay (AID 1745855; calls by dose curve); settings: C. elegans worm area imaging, day 7; at 41.8 µM (top of the series)
Method in brief: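 Viability is taken from GFP fluorescence of PE254-GFP-FLuc C. elegans imaged by laser cytometry over 7 days. Ten L1 worms per well grow at 21 °C on TOP10 E. coli capsules with titrated compound; levamisole marks toxicity.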

[12] = molecular target: Catechol O-methyltransferase (Homo sapiens) (UniProt P21964); assay: Confirmatory Screen for Target Class Profiling of Small Molecule Inhibitors of Methyltransferases (AID 1745852; calls by dose curve); settings: MTase-Glo luminescence, SAH detection, recombinant enzyme; measured here: COMT max response; stronger effect = lower value
Catechol O-methyltransferase (Homo sapiens), sequence (P21964 whole entry, looked up): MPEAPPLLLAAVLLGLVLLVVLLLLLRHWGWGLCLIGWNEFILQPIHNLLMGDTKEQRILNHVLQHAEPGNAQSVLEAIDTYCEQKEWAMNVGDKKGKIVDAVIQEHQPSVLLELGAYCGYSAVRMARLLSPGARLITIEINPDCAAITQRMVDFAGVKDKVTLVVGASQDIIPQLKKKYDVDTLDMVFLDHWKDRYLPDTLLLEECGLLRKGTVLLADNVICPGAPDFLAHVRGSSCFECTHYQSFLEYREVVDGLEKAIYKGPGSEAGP

[13] = molecular target: Guanidinoacetate N-methyltransferase (Homo sapiens) (UniProt Q14353); assay: as above; settings: MTase-Glo luminescence, SAH detection, recombinant enzyme; at 57.3 µM (top of the series)
[14] = molecular target: Nicotinamide N-methyltransferase (Homo sapiens) (UniProt P40261); assay: as above; settings: MTase-Glo luminescence, SAH detection, recombinant enzyme; measured here: NNMT max response; stronger effect = lower value
Nicotinamide N-methyltransferase (Homo sapiens), sequence (P40261 whole entry, looked up): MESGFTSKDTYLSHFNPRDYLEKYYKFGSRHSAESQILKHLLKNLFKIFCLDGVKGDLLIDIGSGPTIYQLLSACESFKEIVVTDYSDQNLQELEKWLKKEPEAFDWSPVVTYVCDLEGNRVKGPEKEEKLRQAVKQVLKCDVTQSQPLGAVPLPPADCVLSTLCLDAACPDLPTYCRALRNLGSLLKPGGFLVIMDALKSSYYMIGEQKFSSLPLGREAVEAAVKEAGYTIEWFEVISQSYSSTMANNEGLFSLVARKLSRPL

[15] = molecular target: Phenylethanolamine N-methyltransferase (Homo sapiens) (UniProt P11086); assay: as above; settings: MTase-Glo luminescence, SAH detection, recombinant enzyme; measured here: PNMT max response; stronger effect = lower value
Phenylethanolamine N-methyltransferase (Homo sapiens), sequence (P11086 whole entry, looked up): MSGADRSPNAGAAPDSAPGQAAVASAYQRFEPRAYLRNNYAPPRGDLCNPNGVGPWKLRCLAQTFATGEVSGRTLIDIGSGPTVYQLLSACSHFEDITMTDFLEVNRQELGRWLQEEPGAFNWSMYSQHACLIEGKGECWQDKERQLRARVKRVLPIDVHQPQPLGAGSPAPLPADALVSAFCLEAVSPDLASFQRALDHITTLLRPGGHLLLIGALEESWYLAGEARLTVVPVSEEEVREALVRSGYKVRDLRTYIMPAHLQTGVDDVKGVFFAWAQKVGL

[16] = molecular target: Rap guanine nucleotide exchange factor 3 (Homo sapiens) (UniProt O95398); assay: Confirmatory qHTS for antagonist of cAMP-regulated guanine nucleotide exchange factor 3 (EPAC1) (AID 1645880); settings: EPAC1 Rap1B-BODIPY-GDP exchange, fluorescence; series mostly up to 203 µM; note: nearly all actives have a fitted effect of over 55% in size
Rap guanine nucleotide exchange factor 3 (Homo sapiens), sequence (O95398 whole entry, looked up): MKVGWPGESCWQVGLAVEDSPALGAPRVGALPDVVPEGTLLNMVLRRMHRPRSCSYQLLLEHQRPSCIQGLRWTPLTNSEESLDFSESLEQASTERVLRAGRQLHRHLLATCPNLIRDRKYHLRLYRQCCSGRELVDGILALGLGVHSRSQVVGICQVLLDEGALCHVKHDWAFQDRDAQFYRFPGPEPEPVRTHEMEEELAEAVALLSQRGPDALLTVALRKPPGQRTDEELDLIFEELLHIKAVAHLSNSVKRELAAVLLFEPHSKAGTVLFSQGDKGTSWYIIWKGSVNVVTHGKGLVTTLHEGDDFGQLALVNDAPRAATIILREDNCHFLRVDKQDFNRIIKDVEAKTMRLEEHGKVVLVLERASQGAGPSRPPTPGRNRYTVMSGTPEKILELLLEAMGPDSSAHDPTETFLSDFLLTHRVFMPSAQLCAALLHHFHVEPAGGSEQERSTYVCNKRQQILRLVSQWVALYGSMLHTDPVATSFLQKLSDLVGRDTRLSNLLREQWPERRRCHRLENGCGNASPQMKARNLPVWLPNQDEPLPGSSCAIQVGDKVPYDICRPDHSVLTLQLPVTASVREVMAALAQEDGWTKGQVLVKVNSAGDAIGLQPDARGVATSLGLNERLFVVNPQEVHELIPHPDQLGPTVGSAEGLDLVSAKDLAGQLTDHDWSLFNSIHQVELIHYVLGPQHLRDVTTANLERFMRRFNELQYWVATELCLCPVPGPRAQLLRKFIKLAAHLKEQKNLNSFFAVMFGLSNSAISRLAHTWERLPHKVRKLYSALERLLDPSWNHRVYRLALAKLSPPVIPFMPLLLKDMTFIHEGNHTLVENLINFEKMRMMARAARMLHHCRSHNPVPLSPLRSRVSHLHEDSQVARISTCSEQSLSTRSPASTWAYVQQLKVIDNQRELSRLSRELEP
Method in brief: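 Nucleotide exchange uses 100 nM EPAC1, 250 nM RAP1B-BODIPY-GDP and 50 uM GDP, with compounds in a concentration-titration series. After 5 min at room temperature, fluorescence (480 nm ex/540 nm em) is read every 5 min for 30 min. Data are normalized to control ATA and DMSO.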

[17] = molecular target: Rap guanine nucleotide exchange factor 3 (Homo sapiens) (UniProt O95398); assay: Confirmatory qHTS for agonist of cAMP-regulated guanine nucleotide exchange factor 3 (EPAC1) (AID 1645881); settings: EPAC1 Rap1B BODIPY-GDP exchange fluorescence; series mostly up to 271 µM;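 note: EPAC1 catalysed release of BODIPY-GDP from Rap1B seen as fluorescence loss; nearly all actives have a fitted effect of over 75% in size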
[18] = molecular target: Rap guanine nucleotide exchange factor 4 (Homo sapiens) (UniProt Q8WZA2); assay: Confirmatory qHTS for agonist of cAMP-regulated guanine nucleotide exchange factor 4 (EPAC2) (AID 1645884); settings: EPAC2 GEF activity, Rap1B-BODIPY-GDP fluorescence; series mostly up to 154 µM;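 note: nucleotide exchange releases bodipy-GDP from Rap1 and this lowers its fluorescence; nearly all actives have a fitted effect of over 65% in size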
Rap guanine nucleotide exchange factor 4 (Homo sapiens), sequence (Q8WZA2 whole entry, looked up): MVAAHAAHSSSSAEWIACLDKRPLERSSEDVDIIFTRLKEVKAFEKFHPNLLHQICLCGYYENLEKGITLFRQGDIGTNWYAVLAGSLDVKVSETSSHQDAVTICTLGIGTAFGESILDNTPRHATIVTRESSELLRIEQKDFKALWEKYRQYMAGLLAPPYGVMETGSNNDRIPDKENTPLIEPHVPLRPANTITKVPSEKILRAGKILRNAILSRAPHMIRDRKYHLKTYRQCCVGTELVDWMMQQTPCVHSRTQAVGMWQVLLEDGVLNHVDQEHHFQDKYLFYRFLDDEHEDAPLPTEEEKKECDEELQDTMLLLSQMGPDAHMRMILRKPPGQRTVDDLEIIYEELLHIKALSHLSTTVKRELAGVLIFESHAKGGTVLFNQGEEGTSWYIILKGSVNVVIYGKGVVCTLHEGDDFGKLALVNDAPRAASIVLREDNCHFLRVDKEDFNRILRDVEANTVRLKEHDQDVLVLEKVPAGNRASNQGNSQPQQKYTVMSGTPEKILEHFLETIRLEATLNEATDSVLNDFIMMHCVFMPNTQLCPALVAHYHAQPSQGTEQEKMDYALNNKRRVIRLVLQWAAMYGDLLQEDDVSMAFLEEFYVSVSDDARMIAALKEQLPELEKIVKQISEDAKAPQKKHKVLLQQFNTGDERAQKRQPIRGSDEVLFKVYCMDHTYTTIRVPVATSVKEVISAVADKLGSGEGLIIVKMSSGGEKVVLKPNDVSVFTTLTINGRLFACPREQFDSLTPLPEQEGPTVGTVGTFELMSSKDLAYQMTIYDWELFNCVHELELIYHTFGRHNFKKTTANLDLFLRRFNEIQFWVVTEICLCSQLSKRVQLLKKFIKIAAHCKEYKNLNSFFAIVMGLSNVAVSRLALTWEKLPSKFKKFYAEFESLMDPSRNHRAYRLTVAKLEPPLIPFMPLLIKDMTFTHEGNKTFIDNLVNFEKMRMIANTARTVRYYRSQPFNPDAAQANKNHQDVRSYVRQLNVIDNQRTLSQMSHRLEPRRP

[19] = molecular target: Rap guanine nucleotide exchange factor 4 (Homo sapiens) (UniProt Q8WZA2); assay: Confirmatory qHTS for antagonist of cAMP-regulated guanine nucleotide exchange factor 4 (EPAC2) (AID 1645885); settings: EPAC2 Rap1B-BODIPY-GDP exchange fluorescence, biochemical; series mostly up to 202 µM; note: potency is the fitted concentration of half-maximal effect; nearly all actives have a fitted effect of over 25% in size

## CN(C)CCOC(c1ccccc1)c1ccc(Br)cc1 (configuration not stated)
[1]
  Potency: 23.7 µM (active)
[2]
  Potency: inactive
[3]
  Potency: inactive

## O=C(O)/C=C(\CC(=O)O)C(=O)O
[1]
  Potency: inactive
[2]
  Potency: inactive
[3]
  Potency: inactive

## C[N+](C)(C)CCO
[4]
  outcome: inactive
[5]
  outcome: inactive
[6]
  outcome: inactive
[7]
  outcome: inactive
[8]
  outcome: inactive
[9]
  outcome: inactive
[2]
  Potency: inactive
[3]
  Potency: inactive

## Cn1cnc2c(NCc3ccccc3)nc(NCCO)nc21
[9]
  outcome: inactive
[2]
  Potency: inactive

## COc1cccc2c1[C@@H]1CN(CCCCn3c(=O)[nH]c4c(sc5ncc(-c6ccccc6)nc54)c3=O)C[C@@H]1CO2
[9]
  outcome: inactive
[2]
  Potency: inactive
[3]
  Potency: inactive

## Oc1ccc(CCNCCCCCCNCCc2ccccc2)cc1O
[1]
  Potency: 16.8 µM (active)
[2]
  Potency: inactive

## C[C@@H](O[C@H]1OCCN(Cc2n[nH]c(=O)[nH]2)[C@H]1c1ccc(F)cc1)c1cc(C(F)(F)F)cc(C(F)(F)F)c1
[10]
  Potency: inactive
[2]
  Potency: inactive

## Clc1ccc2c(c1)N=C(N1CCNCC1)c1ccccc1N2
[10]
  Potency: inactive
[11]
  outcome: inactive
[9]
  outcome: inactive
[2]
  Potency: inactive
[3]
  Potency: inactive

## C[C@H]1C[C@H](O)c2ccsc2S1(=O)=O
[1]
  Potency: inactive

## CCCCCOc1ccc(C2SC(=O)NC2=O)cc1OCC (configuration not stated)
[1]
  Potency: inactive
[3]
  Potency: 22.4 µM (active)

## Cc1nn(-c2ccccc2)c(C)c1/C=N/N1CCN(Cc2ccccc2)CC1
[9]
  outcome: inactive
[2]
  Potency: inactive
[3]
  Potency: inactive

## O=C1NC(=O)/C(=C/c2ccc3c(c2)OC(F)(F)O3)S1
[9]
  outcome: inactive
[2]
  Potency: inactive
[3]
  Potency: inactive

## CCCC(=O)O[C@]1(C(=O)CCl)[C@@H](C)C[C@H]2[C@@H]3CCC4=CC(=O)C=C[C@]4(C)[C@@]3(F)C(=O)C[C@@]21C
[1]
  Potency: 0.0007 µM (active)
[2]
  Potency: inactive
[3]
  Potency: inactive

## CC1(C)O[C@@H]2C[C@H]3[C@@H]4CCC5=CC(=O)C=C[C@]5(C)[C@@]4(F)[C@@H](O)C[C@]3(C)[C@]2(C(=O)CO)O1
[1]
  Potency: 59.6 nM (active) and 13.2 nM (active)
[2]
  Potency: inactive
[3]
  Potency: inactive

## CC[C@@H]([C@H](C)O)n1ncn(-c2ccc(N3CCN(c4ccc(OC[C@@H]5CO[C@@](Cn6cncn6)(c6ccc(F)cc6F)C5)cc4)CC3)cc2)c1=O
[10]
  Potency: inactive
[2]
  Potency: inactive
[3]
  Potency: inactive

## COC(=O)C1=CO[C@@H](O)[C@@H]2C(CO)=CC[C@H]12
[9]
  outcome: inactive
[2]
  Potency: inactive
[3]
  Potency: inactive

## CCOC(=O)OCC/C(SC(=O)OCC)=C(\C)N(C=O)Cc1cnc(C)nc1N
[2]
  Potency: inactive

## CCC(=O)O[C@]1(C(=O)COC)[C@@H](C)C[C@H]2[C@@H]3CCC4=CC(=O)C=C[C@]4(C)C3(F)[C@@H](O)C[C@@]21C (some centres not stated)
[1]
  Potency: 0.0033 µM (active)
[2]
  Potency: inactive

## CCCCC/C=C\C/C=C\CCCCCCCC(=O)NC(C)c1ccccc1 (configuration not stated)
[1]
  Potency: 16.8 µM (active)
[2]
  Potency: inactive
[3]
  Potency: inactive

## CCOC(=O)Cn1cccc1-c1nc(-c2ccc(OC)cc2)c(-c2ccc(OC)cc2)s1
[1]
  Potency: inactive
[12]
  activity: -5.88%
[13]
  activity change, negative = inhibition: -8.59%
[14]
  activity: -5.59%
[15]
  activity: -4.51%
[2]
  Potency: inactive
[3]
  Potency: inactive

## C[C@]12CCC(=O)C=C1CC[C@@H]1[C@@H]2[C@@H](O)C[C@@]2(C)[C@H]1CC[C@]2(O)C(=O)COC(=O)CCC(=O)O
[1]
  Potency: 1.88 µM (active)
[2]
  Potency: inactive
[3]
  Potency: inactive

## C[N+](C)(CCOc1ccccc1)Cc1cccs1
[1]
  Potency: 26.6 µM (active)
[2]
  Potency: inactive
[3]
  Potency: inactive

## CC(C)(c1ccc(O)cc1)c1ccc(O)cc1
[16]
  Potency: inactive
[17]
  Potency: inactive
[18]
  Potency: inactive
[19]
  Potency: 80.4 µM (active)

## CCCCC(=O)OCC(=O)[C@H]1[C@H](C)C[C@H]2[C@@H]3C[C@H](F)C4=CC(=O)C=C[C@]4(C)[C@@]3(F)[C@@H](O)C[C@@]21C
[1]
  Potency: 0.0033 µM (active)
[2]
  Potency: inactive
[3]
  Potency: inactive

## CCN(CC)CC(=O)OCC(=O)[C@@]1(O)CC[C@H]2[C@@H]3CCC4=CC(=O)CC[C@]4(C)[C@H]3[C@@H](O)C[C@@]21C
[1]
  Potency: 0.0944 µM (active)
[2]
  Potency: inactive
[3]
  Potency: inactive

## CCN(CC)CCNC(=O)c1ccc(NS(C)(=O)=O)cc1
[9]
  outcome: inactive
[2]
  Potency: inactive
[3]
  Potency: inactive

## CCC(CN)=C(c1ccccc1)c1ccccc1
[2]
  Potency: inactive

## N#CSCC(=O)O
[2]
  Potency: inactive

## Nc1ncnc2n[nH]c(Nc3ccc(F)cc3)c12
[9]
  outcome: inactive
[2]
  Potency: inactive
[3]
  Potency: inactive

## CN1CCCN(C(c2ccccc2)c2ccc(Cl)cc2)CC1 (configuration not stated)
[1]
  Potency: 16.8 µM (active)
[2]
  Potency: inactive
[3]
  Potency: inactive

## CC(C)=CCC/C(C)=C/CC/C(C)=C/C(=O)OCC(=O)[C@@]1(O)CC[C@H]2[C@@H]3CCC4=CC(=O)C=C[C@]4(C)[C@H]3[C@@H](O)C[C@@]21C
[1]
  Potency: 4.73 µM (active)
[2]
  Potency: inactive
[3]
  Potency: inactive

— PubChem BioAssay (NCATS)
